The record followed here is PubChem BioAssay (NCATS).

Records with an inconclusive call do not appear. The source made the active and inactive calls. Unless noted, calls come from the whole dose curve; as a rule, active = well fitted curve in the direction sought with a large enough effect; inconclusive = small, poorly fitted or top-dose-only effect, or another doubt; inactive = no such curve, though single readings can be large; an effect the other way counts as inactive or inconclusive.

Experiment [1] concerns the target Arylsulfatase A (Homo sapiens) (UniProt P15289). Kind of experiment: qHTS screen for enhancers of Arylsulfatase A (ASA1): LOPAC Validation Assay (AID 720538). Note: potency is the fitted concentration of half-maximal effect. An outline of the steps:
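Enhancer assay in patient-derived MLD fibroblasts carrying ASA-I179S: 48 h compound exposure at 37 C, then 14 h room-temperature pNCS turnover (0.5 mM final) in lysis buffer. Read by fluorescence at 525/598 nm after NaOH stop.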

The nature of experiment [2]: qHTS for compounds that reverse cellular toxicity of Amyloid beta (A-beta) peptide in yeast: LOPAC Validation Assay (AID 720559). Note: potency is the fitted concentration of half-maximal effect. The following applies: Potency: rescue of growth toxicity. An outline of the steps:
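Rescue of A-beta toxicity was scored as yeast growth by 600 nm absorbance after 48 hr at 30 C with compound. Normalization used DMSO (negative) and equimolar ferric chloride plus clioquinol (positive).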
For orientation: qHTS replaces the single test concentration by a dilution series.

Experiment [3] is described as follows: qHTS for Activators of Parkin Expression: LOPAC Validation Assay (NLuc Reporter) (AID 720572). An outline of the steps: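 Cells harboring the Parkin-promoter coincidence reporter were treated for 24 h at seven concentrations. NLuc output was measured sequentially after the FLuc channel and scaled between DMSO and positive control values.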
Experiment [4] is described as follows: qHTS for Activators of Parkin Expression: LOPAC Validation Assay (FLuc Reporter) (AID 720573; note: potency is the fitted concentration of half-maximal effect). An outline of the steps: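 FLuc signal from Parkin-promoter coincidence reporter neuronal cells, normalized to DMSO and positive control (100%). Cells (1,500/well) pre-incubated 24 h, then exposed to LOPAC compounds in 7-point dose response for 24 h at 37 C, 5% CO2.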

Experiment [5] addresses T1, Hexokinase-4 (Homo sapiens) + Glucokinase regulatory protein (Homo sapiens) (UniProt P35557+Q14397). Kind of experiment: qHTS assay for inhibitors of recombinant human GCK-GKRP interaction: ADP-Glo assay (AID 743206). Note: potency is the fitted concentration of half-maximal effect. An outline of the steps:
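Pin-transferred compounds meet a 15 nM GST-GCK/15 nM FLAG-GKRP/2 uM S6P mix (dispense concentrations). ATP is then added to 0.4 mM final with 5 mM glucose, and the reaction runs 60 min at room temperature. ADP is quantified luminescently.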

The target of experiment [6] is T1, Hexokinase-4 (Homo sapiens) + Glucokinase regulatory protein (Homo sapiens). Kind of experiment: qHTS assay for inhibitors of recombinant human GCK-GKRP interaction: HTRF assay (AID 743207). An outline of the steps:
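After 60 min equilibration at room temperature with anti-FLAG XL665 and anti-GST antibodies, FRET ratio (665/615 nm, excitation 320 nm) was read. Proteins: GST-GCK and FLAG-GKRP, each 5 nM, plus 2 uM S6P, pH 7.1 buffer; GCK-free wells define minimum signal.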

For experiment [7] the target is unchanged. Kind of experiment: qHTS assay for inhibitors of recombinant human GCK-GKRP interaction: Diaphorase-coupled assay (AID 743205). An outline of the steps:
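A kinetic fluorescence read (Ex 525/Em 590 nm, every minute for 30 minutes) tracked resorufin from a G6PDH-diaphorase coupled GCK reaction. It contained 10 nM GST-GCK, 10 nM FLAG-GKRP, 5 mM glucose, 0.4 mM ATP in Hepes pH 7.6. Normalized to with/without-enzyme DMSO controls.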

The nature of experiment [8]: qHTS assay for small molecule agonists of the antioxidant response element (ARE) signaling pathway measured by Nrf2-dependant transcriptional activity (AID 720636; active = well fitted curve in the direction sought with a large enough effect in the repeat runs; an effect the other way counts as inactive or inconclusive;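 note: HepG2 cells with an ARE-driven luciferase reporter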). An outline of the steps:
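Cells: ARE-luc HepG2 with Nrf2-responsive luciferase. Medium contained 1% dialyzed FBS. Compound exposure lasted 16 hr at 37 C and 5% CO2, followed by ONE-Glo luciferase detection.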

The nature of experiment [9]: qHTS assay for small molecule antagonists of the retinoid-related orphan receptor gamma (ROR-gamma) signaling pathway - cell viability counter screen (AID 720652; active = well fitted curve in the direction sought with a large enough effect in the repeat runs; an effect the other way counts as inactive or inconclusive;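 note: CHO reporter cells with doxycycline-induced ROR-gamma expression; series mostly up to about 92 µM; compound exposure lasted 16 hr before ATP read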). An outline of the steps:
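Cytotoxicity counter screen: intracellular ATP (CellTiter-Glo luminescence) measured in the doxycycline-induced CHO RORE-luciferase reporter line after 16 hr compound exposure at 37 C, 5% CO2.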

Arylsulfatase A (Homo sapiens), sequence (P15289 whole entry, looked up): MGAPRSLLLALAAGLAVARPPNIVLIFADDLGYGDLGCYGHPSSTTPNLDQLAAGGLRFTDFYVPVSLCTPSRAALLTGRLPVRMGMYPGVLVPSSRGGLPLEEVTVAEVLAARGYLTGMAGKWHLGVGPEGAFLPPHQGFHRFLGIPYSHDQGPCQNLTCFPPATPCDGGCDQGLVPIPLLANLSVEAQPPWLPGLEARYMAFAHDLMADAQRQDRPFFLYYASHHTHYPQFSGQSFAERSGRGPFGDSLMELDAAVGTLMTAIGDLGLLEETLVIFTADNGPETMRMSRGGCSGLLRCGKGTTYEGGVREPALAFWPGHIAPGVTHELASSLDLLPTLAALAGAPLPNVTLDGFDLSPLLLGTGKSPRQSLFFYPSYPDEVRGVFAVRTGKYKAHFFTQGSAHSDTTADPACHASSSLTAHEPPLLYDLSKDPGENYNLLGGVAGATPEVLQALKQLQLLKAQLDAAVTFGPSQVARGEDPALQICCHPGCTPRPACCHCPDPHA
T1 sequence (P35557 whole entry, looked up): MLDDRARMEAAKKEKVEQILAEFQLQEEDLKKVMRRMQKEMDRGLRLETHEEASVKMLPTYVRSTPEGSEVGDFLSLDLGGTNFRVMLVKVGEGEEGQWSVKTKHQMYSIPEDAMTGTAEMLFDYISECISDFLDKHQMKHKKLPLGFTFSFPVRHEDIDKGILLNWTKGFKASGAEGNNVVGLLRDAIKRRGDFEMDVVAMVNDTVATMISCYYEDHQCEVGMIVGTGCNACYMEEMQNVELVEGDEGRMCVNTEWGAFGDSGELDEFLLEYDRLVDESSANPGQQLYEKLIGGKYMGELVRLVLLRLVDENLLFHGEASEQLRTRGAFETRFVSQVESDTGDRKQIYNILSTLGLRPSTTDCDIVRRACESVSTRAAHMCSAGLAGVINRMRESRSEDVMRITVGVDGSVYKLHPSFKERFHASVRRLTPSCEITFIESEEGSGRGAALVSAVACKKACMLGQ
T1 sequence (Q14397 whole entry, looked up): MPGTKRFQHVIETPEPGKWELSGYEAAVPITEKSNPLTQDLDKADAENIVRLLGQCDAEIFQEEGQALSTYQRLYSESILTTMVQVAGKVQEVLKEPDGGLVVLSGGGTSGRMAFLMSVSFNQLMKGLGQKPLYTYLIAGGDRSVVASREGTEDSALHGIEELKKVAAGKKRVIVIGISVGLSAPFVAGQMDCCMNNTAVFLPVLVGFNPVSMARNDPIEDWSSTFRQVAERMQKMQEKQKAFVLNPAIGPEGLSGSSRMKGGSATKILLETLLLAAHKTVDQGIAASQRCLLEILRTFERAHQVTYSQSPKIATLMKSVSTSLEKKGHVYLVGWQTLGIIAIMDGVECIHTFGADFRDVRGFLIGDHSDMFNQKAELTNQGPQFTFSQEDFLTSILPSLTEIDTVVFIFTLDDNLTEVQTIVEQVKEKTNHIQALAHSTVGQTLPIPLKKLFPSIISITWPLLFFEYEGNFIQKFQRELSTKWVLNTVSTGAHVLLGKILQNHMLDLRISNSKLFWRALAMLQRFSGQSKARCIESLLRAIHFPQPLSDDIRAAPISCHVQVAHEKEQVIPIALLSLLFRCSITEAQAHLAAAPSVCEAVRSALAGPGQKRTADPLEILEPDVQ

Regarding `O=C(Nc1cccc(C(=O)Nc2ccc(S(=O)(=O)O)c3cc(S(=O)(=O)O)cc(S(=O)(=O)O)c23)c1)Nc1cccc(C(=O)Nc2ccc(S(=O)(=O)O)c3cc(S(=O)(=O)O)cc(S(=O)(=O)O)c23)c1`, the Potency entry in experiment [1], in experiment [2], in [3], in experiment [4] and in experiment [6] was “inactive” each time. Further, the Potency in [5] is 22.4 µM (active).

Turning to `CN1CCc2ccccc2Cc2[nH]c3ccccc3c2CC1`, the Potency result in experiment [2], in [3], in experiment [4], in [5] and in experiment [6] was “inactive” each time. Further, the outcome in experiment [7] was inactive.

With `N=c1ccn2c(n1)O[C@H]1[C@H](O)[C@@H](CO)O[C@H]12`, the Potency entry in experiment [1], in experiment [3], in experiment [4], in experiment [5] and in [6] was “inactive” in each case. The outcome in experiment [7] was inactive.

`CN(C)CCC(c1ccc(Cl)cc1)c1ccccn1` (stereo not given): the Potency result in experiment [2], in [3], in [4], in experiment [8], in [9] and in [5] was “inactive” in each case. In addition, in [6], the Potency entry was “inactive”. Further, the result in experiment [7] was inactive.

In the case of `O=[N+]([O-])c1ccc2c(c1)S(=O)(=O)C=C2`, the Potency entry in [1], in experiment [3], in experiment [4], in [5] and in experiment [6] was “inactive” in each case. Also, the outcome in [7] was inactive.

Turning to `O=C(c1ccc(OCCCc2cnc[nH]2)cc1)C1CC1`, the Potency result in [1], in [3], in experiment [5] and in experiment [6] was “inactive” each time. For the same compound, in experiment [7], the result was inactive.

Turning to `O=C(/C=C/c1ccc(O)c(O)c1)OCCc1ccccc1`, the Potency entry in experiment [1], in experiment [2], in experiment [3], in experiment [5] and in experiment [6] was “inactive” throughout.

Turning to `CCc1c(C(=O)NCCc2ccc(N3CCCCC3)cc2)[nH]c2ccc(Cl)cc12`, the Potency result in experiment [2], in experiment [3] and in experiment [4] was “inactive” in each case.

Regarding `COc1ccc(/C=C/C(=O)Nc2ccccc2C(=O)O)cc1OC`, in experiment [1], the Potency is 6.75 µM (active). For the same compound, the Potency result in experiment [4], in [5] and in experiment [6] was “inactive” throughout. The outcome in experiment [7] was inactive.

On to `CCCCN1CCC(n2c(=O)[nH]c3ccccc32)CC1`, for which the Potency entry in experiment [2], in [3], in [4], in [5] and in experiment [6] was “inactive” throughout. Besides, the outcome in [7] was inactive.

Take `Oc1cc(O)cc(/C=C/c2ccc(O)c(O)c2)c1`: in [1], the Potency is 23.9 µM (active). In addition, the Potency result in experiment [2] and in [6] was “inactive” throughout. The result in experiment [7] was inactive.

Consider `COc1cc(OC)c(/C=C2/C(=O)Nc3ccccc32)c(OC)c1`, for which the Potency result in experiment [2], in [3], in experiment [4], in experiment [5] and in [6] was “inactive” throughout. Further, the outcome in experiment [7] was inactive.

Regarding `Cc1nc2sccn2c(=O)c1CCN1CCC(=C(c2ccccc2)c2ccc(F)cc2)CC1`, the Potency entry in experiment [2], in experiment [3], in experiment [4], in experiment [5] and in [6] was “inactive” throughout. Further, the outcome in [7] was inactive.

`NC(=S)NCCC[C@H](N)C(=O)O`: the Potency entry in experiment [1], in experiment [3], in [5] and in experiment [6] was “inactive” throughout. Moreover, the result in [7] was inactive.

As to `CCC1C(=O)OCC1Cc1cncn1C` (stereo not given), the Potency result in experiment [1], in experiment [3] and in experiment [6] was “inactive” throughout. In experiment [7], the result was inactive.

Regarding `NCCSSCCN`, the Potency entry in experiment [1], in [3], in [4], in experiment [5] and in experiment [6] was “inactive” throughout. Besides, the outcome in experiment [7] was inactive.

For `O=S(=O)(c1cccc2c(I)cccc12)N1CCCNCC1`, the Potency result in [1], in experiment [3] and in experiment [6] was “inactive” throughout.

In the case of `CN1CCC[C@H]1c1cccnc1`, the Potency entry in experiment [2], in experiment [3], in experiment [4], in [8], in experiment [9] and in [5] was “inactive” each time. Also, the Potency result in [6] is “inactive”. The result in [7] was inactive.

For the compound `CC[C@@H](C)[C@H]1O[C@]2(CC[C@H]1C)C[C@@H]1C[C@@H](CC=C(C)[C@@H](O[C@H]3C[C@H](OC)[C@@H](O[C@H]4C[C@H](OC)[C@@H](O)[C@H](C)O4)[C@H](C)O3)[C@@H](C)C=CC=C3CO[C@@H]4[C@H](O)C(C)=C[C@@H](C(=O)O1)[C@]34O)O2`, the Potency result in experiment [1], in [5] and in [6] was “inactive” throughout. Moreover, in experiment [7], the result was inactive.

Regarding `Nc1ncnc2c1c(I)cn2[C@@H]1C[C@H](N)[C@@H](O)[C@H]1O`, the Potency entry in experiment [1], in [2], in [5] and in experiment [6] was “inactive” in each case. Also, in experiment [4], the Potency is 20.6 µM (active). The result in experiment [7] was inactive.

Turning to `N.N.O=C(O)C1(C(=O)O)CCC1.[Pt]`, the Potency entry in experiment [2], in [3], in experiment [4], in experiment [5] and in experiment [6] was “inactive” throughout. The outcome in experiment [7] was inactive.

Consider `Nc1nc(Cl)nc2c1ncn2[C@@H]1O[C@H](COP(=O)(O)OP(=O)(O)OP(=O)(O)O)[C@@H](O)[C@H]1O`, for which the Potency in experiment [2] was 18.4 µM (active). The Potency entry in [3], in experiment [4] and in [5] was “inactive” in each case. The outcome in experiment [7] was inactive.

As to `CSc1nc(N)c2ncn([C@@H]3O[C@H](COP(=O)(O)OP(=O)(O)OP(=O)(O)O)[C@@H](O)[C@H]3O)c2n1`, the Potency result in [1], in experiment [3], in [4], in experiment [5] and in [6] was “inactive” each time.

As to `COC(=O)c1c(C)[nH]c(C)c1C(=O)c1ccccc1Cc1ccccc1`, the Potency result in [2], in [3], in experiment [4], in experiment [5] and in experiment [6] was “inactive” each time. Besides, the result in [7] was inactive.

`C#CCN1C(C)=C(C(=O)OC)C(c2cccc([N+](=O)[O-])c2)C(C(=O)OCC)=C1C` (stereo not given): the Potency result in experiment [1], in [2], in experiment [4], in experiment [5] and in [6] was “inactive” each time.
